Among the data in PubChem BioAssay (NCATS) are Potency values, retold here.

Values joined by “and” are separate entries in the source; they are usually repeats but may differ in a detail not shown here. Identical values can stand only once. Inconclusive results are not listed. Active and inactive are the calls of the source. The call rests on the fitted dose curve; in most records, active means well fitted curve in the direction sought with a large enough effect; inconclusive means small, poorly fitted or top-dose-only effect, or another doubt; inactive means no such curve, though single readings can be large; an effect the other way counts as inactive or inconclusive.

A short description of assay [1]: qHTS of pediatric cancer cell lines to identify multiple opportunities for drug repurposing: Primary screen for SK-N-SH cells (AID 1347098). Further: nearly all actives have a fitted effect of over 65% in size. An outline of the steps:
(§1)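 Cells (500-1,000/well) rested 5 h, then received compounds for 48 h; metabolically active cells were measured by CellTiter-Glo luminescence. Final concentrations spanned up to 46 µM (MIPE, 11-point) or 0.59 nM-46 µM (NPC, 8-point) in primary screens, 11-point in follow-ups.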
On the technique in general: qHTS replaces the single test concentration by a dilution series.

Assay [2] is described as follows: qHTS of pediatric cancer cell lines to identify multiple opportunities for drug repurposing: Primary screen for NB1643 cells (AID 1347099). Further: nearly all actives have a fitted effect of over 50% in size. In outline:
(§2)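 Following a 5-hour attachment period, cells at 500-1,000/well received compounds and were cultured for 48 hours. CellTiter-Glo was added and luminescence read to estimate viable, metabolically active cells.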

Assay [3] can be described thus: qHTS of pediatric cancer cell lines to identify multiple opportunities for drug repurposing: Primary screen for LAN-5 cells (AID 1347100). In outline:
(§3)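 Cells (500-1,000/well) in growth media were settled 5 h at 37 degrees C, then given compounds for 48 h. Viability was read as CellTiter-Glo luminescence. Primary runs used MIPE at 11 points (0.78 nM-46 µM) and NPC at 8 points (0.59 nM-46 µM); follow-ups used 11 points.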

A short description of assay [4]: qHTS of pediatric cancer cell lines to identify multiple opportunities for drug repurposing: Primary screen for BT-12 cells (AID 1347101). Further: nearly all actives have a fitted effect of over 25% in size. In outline:
as §1

Assay [5] in a line: qHTS of pediatric cancer cell lines to identify multiple opportunities for drug repurposing: Primary screen for Rh18 cells (AID 1347102). Further: nearly all actives have a fitted effect of over 65% in size. An outline of the steps:
as §3

The nature of assay [6]: qHTS of pediatric cancer cell lines to identify multiple opportunities for drug repurposing: Primary screen for RD cells (AID 1347104). Further: nearly all actives have a fitted effect of over 55% in size. An outline of the steps:
as §2

Assay [7] can be described thus: qHTS of pediatric cancer cell lines to identify multiple opportunities for drug repurposing: Primary screen for MG 63 (6-TG R) cells (AID 1347105). Further: nearly all actives have a fitted effect of over 50% in size. An outline of the steps:
as §2

A short description of assay [8]: qHTS of pediatric cancer cell lines to identify multiple opportunities for drug repurposing: Primary screen for control Hh wild type fibroblast cells (AID 1347106). Further: nearly all actives have a fitted effect of over 55% in size. In outline: as §3
Assay [9] can be described thus: qHTS of pediatric cancer cell lines to identify multiple opportunities for drug repurposing: Primary screen for Rh30 cells (AID 1347107). Further: nearly all actives have a fitted effect of over 75% in size. An outline of the steps:
as §3

Assay [10] is described as follows: qHTS of pediatric cancer cell lines to identify multiple opportunities for drug repurposing: Primary screen for OHS-50 cells (AID 1347103). Further: nearly all actives have a fitted effect of over 40% in size. An outline of the steps: as §1
Potency means the concentration at half of the fitted maximal effect.

On to `CC(C)NCC(O)COc1cccc2[nH]ccc12` (stereo unspecified), for which the Potency entry in [1], in [2], in assay [3], in [4], in [5] and in assay [6] was “inactive” throughout. Further, the Potency result in assay [7], in assay [8] and in assay [9] was “inactive” throughout.
In the case of `CCOC(=O)O[C@]1(C(=O)OCCl)CC[C@@H]2[C@H]3CCC4=CC(=O)C=C[C@]4(C)[C@@H]3[C@@H](O)C[C@@]21C`, the Potency entry in [1], in [2], in [3], in [4], in assay [5] and in [10] was “inactive” each time. Further, the Potency entry in assay [6], in [7], in assay [8] and in assay [9] was “inactive” in each case.
For the molecule `O=C(O)c1cc(-c2ccccc2)nc2ccccc12`, the Potency entry in assay [1], in assay [2], in assay [3], in assay [4], in assay [5] and in assay [6] was “inactive” in each case. The Potency result in assay [7], in [8] and in assay [9] was “inactive” throughout.
`NS(=O)(=O)c1cccc2c1C(=O)c1cccc(O)c1C2=O`: the Potency in assay [1] was 30.4 µM (active); in assay [2], 1.05 µM (active); in assay [3], 1.05 µM (active); in [4], 273 nM (active); in assay [5] it was 743 nM (active); in assay [6], 526 nM (active). Also, the results for the Potency in [7] and in assay [9] were 2.35 µM (active) and 2350 nM (active), respectively.
With `CCC(CC)[C@H](NC(C)=O)[C@@H]1[C@H](O)[C@@H](C(=O)O)C[C@@H]1N=C(N)N`, the Potency entry in [1], in assay [2], in [3], in assay [4], in [5] and in assay [10] was “inactive” in each case. Further, the Potency entry in [6], in assay [7], in [8] and in assay [9] was “inactive” throughout.
Turning to `C[N+](C)(C)CC(=O)O`, the Potency entry in [1], in [2], in assay [3], in assay [4], in assay [5] and in assay [10] was “inactive” each time. For the same molecule, the Potency entry in [6], in [7], in [8] and in assay [9] was “inactive” each time.
Turning to `NC(N)=Nc1nc(CSCC/C(N)=N/S(N)(=O)=O)cs1`, the Potency entry in [1], in assay [2], in [3], in assay [4], in assay [5] and in assay [10] was “inactive” in each case. Also, the Potency result in [6], in [7], in assay [8] and in assay [9] was “inactive” each time.
Consider `Cc1ccc(C(=O)Nc2cccc(C(F)(F)F)c2)cc1Nc1nc(-c2cccnc2)nc2c1cnn2C`, for which the Potency result in [1] and in [8] was “inactive” in each case. Moreover, the Potency in [2] is 7.43 µM (active); in [3], 13.2 µM (active); in assay [4], 24300 nM (active); in [5], 20900 nM (active); in [10], 21.7 µM (active); in [6], 14800 nM (active). Besides, the Potency in [7] is 18.7 µM (active); in assay [9], 18700 nM (active).
In the case of `C[N+](C)(C)CCCCCC[N+](C)(C)C`, the Potency entry in assay [1], in assay [2], in [3], in [4], in [5] and in assay [6] was “inactive” each time. The Potency entry in assay [7], in assay [8] and in assay [9] was “inactive” in each case.
`CC(=O)CCCCn1c(=O)c2c(ncn2C)n(C)c1=O`: the Potency entry in assay [1], in [2], in assay [3], in assay [4], in [5] and in assay [10] was “inactive” in each case. Further, the Potency entry in assay [6], in assay [7], in assay [8] and in assay [9] was “inactive” throughout.
In the case of `CC(=O)N[C@@H](CS)C(=O)O`, the Potency result in assay [1], in assay [2], in assay [3], in assay [4], in [5] and in assay [10] was “inactive” in each case. The Potency entry in assay [6], in assay [7], in assay [8] and in assay [9] was “inactive” each time.
Take `O=C1NC(=O)C(c2ccccc2)(c2ccccc2)N1`: the Potency result in assay [1], in [2], in assay [3], in [4], in [5] and in [10] was “inactive” throughout. The Potency entry in assay [6], in assay [7], in [8] and in assay [9] was “inactive” throughout.
Take `O=C(CCCCCCC(=O)Nc1ccccc1)NO`: the Potency in assay [1] is 2.73 µM (active) and 7.64 µM (active); in assay [2], 944 nM (active) and 1.32 µM (active); in assay [3], 1 nM (active) and 1.32 µM (active); in assay [4] it was 6.92 µM (active) and 17.2 µM (active); in [5], 2.99 µM (active) and 4.18 µM (active); in assay [10], 2.19 µM (active) and 2.73 µM (active). Besides, the Potency in assay [6] was 5.31 µM (active) and 6.62 µM (active); in assay [7], 3.35 µM (active) and 3.72 µM (active).
For `COc1cc2nc(-c3ccc(N4CCN(C)CC4)cc3)nc(NCCN3CCOCC3)c2cc1OC`, the Potency is 4.82 µM (active) in [1]; 1.87 µM (active) in [2]; 0.0187 µM (active) in assay [3]; 153 nM (active) in assay [4]; 235 nM (active) in assay [5]; 0.0544 µM (active) in [10]. In addition, the Potency in assay [6] is 41.8 nM (active); in assay [7], 1.48 µM (active); in assay [8], 3320 nM (active); in assay [9], 46.9 nM (active).
`OC[C@@H](O)[C@H](O)[C@H](O)[C@@H](O)CO`: the Potency result in assay [1], in assay [2], in assay [3], in assay [4], in assay [5] and in assay [6] was “inactive” each time. The Potency entry in assay [7], in assay [8] and in assay [9] was “inactive” each time.
With `CCCCC1C(=O)N(c2ccccc2)N(c2ccccc2)C1=O`, the Potency entry in assay [1], in assay [2], in assay [3], in assay [4], in assay [5] and in assay [10] was “inactive” throughout. Moreover, the Potency result in assay [6], in assay [8] and in assay [9] was “inactive” in each case.
Turning to `O=c1c(-c2ccc(O)cc2)coc2cc(O[C@@H]3O[C@H](CO)[C@H](O)[C@H](O)[C@H]3O)ccc12`, the Potency result in assay [1], in [2], in [3], in [4], in [5] and in assay [10] was “inactive” throughout. For the same molecule, the Potency result in [6], in assay [7], in assay [8] and in assay [9] was “inactive” in each case.
